From PubChem BioAssay
Where “and” joins values, the source holds several entries; their conditions need not be identical. Equal entries are not always repeated. Unmarked numbers belong to inactive results. Calls of active or inactive are those of the source.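 How the source made its calls: active means thallium flux through the channel raised or lowered by more than 3 SD from vehicle-only wells, actives on both sides; inactive means the rest.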

These molecules were tested on R275C (assay: BK channel mutant inhibitors and activators – cell-based, U2OS BacMam, thallium flux, beta subunits, selectivity assay, profiling panel (AID 1259406;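 further: initial slope of Thallos dye fluorescence rise after thallium is added; log ratio against the mean of 0.3% DMSO vehicle wells on the same plate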)). Conditions: U2OS BacMam BK variants, at 30 µM.
`NS(=O)(=O)c1cc(C2(O)NC(=O)c3ccccc32)ccc1Cl` (stereo not drawn) gave a log fold change Tl+ flux of -0.0359.
`CN(C)CCc1c[nH]c2ccc(C[C@H]3COC(=O)N3)cc12` was tested, and the log fold change Tl+ flux was -0.02.
`Cc1ccc(-c2cc(C(F)(F)F)nn2-c2ccc(S(N)(=O)=O)cc2)cc1` was tested, and the log fold change Tl+ flux was -0.00943.
In the case of `CN[C@H]1CC[C@@H](c2ccc(Cl)c(Cl)c2)c2ccccc21`, the log fold change Tl+ flux is reported as -0.288 (active) and -0.259 (active).
Molecule `O=S(=O)(O)CCS` has a log fold change Tl+ flux of 0.029.
`C/C=C/C(=O)N(CC)c1ccccc1C` gave a log fold change Tl+ flux of -0.0159.
`COc1ccc(OC)c(C(O)CNC(=O)CN)c1` (stereo not drawn) showed a log fold change Tl+ flux of -0.0312.
Molecule `Cn1cnc([N+](=O)[O-])c1Sc1ncnc2nc[nH]c12` has a log fold change Tl+ flux of -0.0406.
Work on `c1ccc2[nH]c(-c3cscn3)nc2c1` yielded a log fold change Tl+ flux of 0.0284.
Work on `CCCNCC(O)COc1ccccc1C(=O)CCc1ccccc1` (stereo not drawn) yielded a log fold change Tl+ flux of 0.00823.
`NC(=O)N1c2ccccc2CC(=O)c2ccccc21` gave a log fold change Tl+ flux of -0.0757.
Work on `Cc1cn([C@H]2C[C@H](N=[N+]=[N-])[C@@H](CO)O2)c(=O)[nH]c1=O` yielded a log fold change Tl+ flux of -0.0157.
In the case of `CN(CCOc1ccc(CC2SC(=O)NC2=O)cc1)c1ccccn1` (stereo not drawn), the log fold change Tl+ flux is reported as 0.0457 and 0.0237.
Molecule `COc1ccccc1OCC(O)COC(N)=O` (stereo not drawn) has a log fold change Tl+ flux of 0.00553.
`OC(CCN1CCCC1)(c1ccccc1)C1CCCCC1` (stereo not drawn) was tested, and the log fold change Tl+ flux was 0.00132.
`O=C1C(CCS(=O)c2ccccc2)C(=O)N(c2ccccc2)N1c1ccccc1` (stereo not drawn) was tested, and the log fold change Tl+ flux was -0.0788.
`COC(=O)Nc1nc2ccc(C(=O)c3ccccc3)cc2[nH]1` gave a log fold change Tl+ flux of -0.00107.
`CCn1cc(C(=O)O)c(=O)c2cc(F)c(N3CCN(C)CC3)cc21` showed a log fold change Tl+ flux of -0.0565.
With `CN1CCCC(n2nc(Cc3ccc(Cl)cc3)c3ccccc3c2=O)CC1` (stereo not drawn) the log fold change Tl+ flux was -0.0931.
For `NCc1ccc(S(N)(=O)=O)cc1`, the log fold change Tl+ flux was 0.00729.
With `Clc1ccc2c(c1)C(N1CCNCC1)=Nc1ccccc1O2` the log fold change Tl+ flux was 0.021.
In the case of `CC(C)(C)NCC(O)COc1cccc2c1C[C@H](O)[C@H](O)C2` (stereo partly drawn), the log fold change Tl+ flux is reported as -0.00576.
`NS(=O)(=O)c1cc2c(cc1Cl)NC=NS2(=O)=O` was tested, and the log fold change Tl+ flux was 0.0234.
